FXIa single inh – blocks human coagulation factor XIa activity | purified human FXIa, fluorogenic AMC substrate cleavage | actives 0.3% (n = 33,000) | inhibition, % at 10 µM | AID 687;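 active = inhibition above 40% in the primary screen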;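 note: 0% = enzyme without compound and 100% = blank wells lacking enzyme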
FXIIa inh – inhibitors of human coagulation factor XIIa; P00748; purified human FXIIa, AMC substrate fluorescence, 2 h; inhibition, % at 10 µM; actives 0.2% (n = 33,000); AID 701; in the data active = inhibition above about 30%;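 note: 0% = enzyme with vehicle only and 100% = no enzyme blank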
Active calls of the source: *. Hits are enriched below; roughly 0.33% of the tested compounds scored in any of these assays.

Screening COc1ccc2c(c1)CCc1c(C(=O)NCc3ccc(Cl)cc3)noc1-2 returned FXIa single inh 2 and FXIIa inh 81*.
Screening Cc1ccc(-c2n[nH]c(=O)c3ccccc23)cc1S(=O)(=O)NCCO returned FXIa single inh -6 and FXIIa inh 38*.
For O=C(Nc1nc2n(n1)C(c1ccc(Cl)cc1)CC(c1ccc(Cl)cc1)N2)c1ccco1 (stereo not drawn) the results were FXIa single inh -4 and FXIIa inh 46*.
For CSc1n[nH]c(NCc2ccc(C)cc2)n1 the results were FXIa single inh -5 and FXIIa inh -1.
COC(=O)c1cc(C(=O)OC)cc(N2C(=O)CN=C2Nc2nc(C)cc(C)n2)c1 was read as FXIa single inh 2 and FXIIa inh 5.
O=C(c1ccccc1)N1CCCC(c2nc3c(nnn3Cc3ccccc3)c(=O)[nH]2)C1 (stereo not drawn) was read as FXIa single inh -2 and FXIIa inh 37*.
For CS(=O)(=O)n1nc(-c2ccc(Cl)cc2)nc1SCc1ccccc1 the results were FXIa single inh 1 and FXIIa inh 3.
`O=C(c1ccc(F)cc1)N1CCN(C(=O)c2cccnc2)CC1` gave FXIa single inh 50* and FXIIa inh 10.
O=c1nc(-c2ccccc2)c2cc(Cl)ccc2[nH]1 was read as FXIa single inh 103* and FXIIa inh -16.
Screening CCCNC(=O)C1CNc2ccccc2O1 (stereo not drawn) returned FXIa single inh 7 and FXIIa inh 5.
`O=S(=O)(Nc1ccc(S(=O)(=O)Nc2cccc3ccccc23)cc1)c1ccccc1` gave FXIa single inh -4 and FXIIa inh 6.
For CC(=O)Oc1ccc2c(C)cc(=O)oc2c1 the results were FXIa single inh 6 and FXIIa inh 32*.
Cc1cc(C)c2c(N)c(S(=O)(=O)Cc3ccccc3)sc2n1 was read as FXIa single inh 8 and FXIIa inh 5.
Screening O=C(O)/C=C/C(=O)Nc1ccccc1C(=O)Nc1ccccc1 returned FXIa single inh -4 and FXIIa inh 14.
Screening CCOC(=O)c1[nH]c2ccc(Cl)cc2c1-c1ccccc1 returned FXIa single inh 30 and FXIIa inh -15.
Cc1onc(-c2c(Cl)cccc2Cl)c1C(=O)n1nnc2ccccc21 was read as FXIa single inh 7 and FXIIa inh 7.
`Cc1cccc(N2CCN(C(=O)CCCSc3nc4ccccc4[nH]3)CC2)c1C` gave FXIa single inh -25 and FXIIa inh 7.
For COCCNC(=O)COC(=O)c1[nH]c(C)c(C(C)=O)c1C the results were FXIa single inh 0 and FXIIa inh 14.
`CCN(CCNC(=O)CN1CCN(Cc2ccc(Cl)cc2)C1=O)c1ccccc1` gave FXIa single inh -2 and FXIIa inh 3.
Screening O=C(COC(=O)c1ccncc1)Nc1cc(Cl)c(Cl)cc1Cl returned FXIa single inh 4 and FXIIa inh 6.
For CC1CCc2c(C(=O)Oc3cccc(-n4cnnn4)c3)csc2C1 (stereo not drawn) the results were FXIa single inh 0 and FXIIa inh 9.
